The supplement of paper PMC6555819

Experiments:
Assay in all cases: PBM binding z-score (relative to random genomic background probes); higher = stronger binding; sequences stand for … in GC…GCGATTGACAGCGTAGAATGAAGG
[1] = test system: RARb homodimer (NR concentration 270 nM)
How it was run: (§1)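 Binding buffer was PBS pH 7.4 with 2% milk, 0.02% Triton X-100, 1 mM DTT, 0.2 mg/mL BSA and 0.4 mg/ml salmon testes DNA. In it, ligand-free nuclear receptor dimers were incubated 1 h on custom Agilent 4×180K protein-binding microarrays carrying double-stranded probes. Antibodies against each partner (one per run) detected binding, and z-scores were calculated against random background probes after regression normalization of scanned fluorescence.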

[2] = test system: RARg:RXRa (NR concentration 270 nM, RXRa partner concentration 90 nM)
How it was run: as §1

[3] = test system: RARg homodimer (NR concentration 270 nM)
How it was run: as §1

[4] = test system: RXRa DBDmut IVT, anti-RXR (DBD mutation: RXRa K156A/R161A, NR concentration 90 nM)
How it was run: as §1

[5] = test system: RXRa homodimer (NR concentration 180 nM)
How it was run: as §1

[6] = test system: THRa:RXRa (NR concentration 90 nM, RXRa partner concentration 90 nM)
How it was run: as §1

[7] = test system: THRa homodimer (NR concentration 90 nM)
How it was run: as §1

[8] = test system: VDR homodimer (NR concentration 270 nM)
How it was run: as §1

| Sequence | PBM binding z-score [1] | PBM binding z-score [2] | PBM binding z-score [3] | PBM binding z-score [4] | PBM binding z-score [5] | PBM binding z-score [6] | PBM binding z-score [7] | PBM binding z-score [8] |
| --- | --- | --- | --- | --- | --- | --- | --- | --- |
| TAGCCTAGGTCATTCAGGGGCCAGTATGGAAAGC | 3.26 | 6.2 | 4.83 | 1.72 | 2.92 | 3.67 | 0.641 | 1.17 |
| CGTCCAAGGTAAGAGAGGTCAGTGAATGCCGAGT | 3.65 | 2.87 | 3.04 | 0.742 | 2.46 | 2.91 | 1.13 | 1.93 |
| CCGAGTAGGTTACGAGGGGGCCTTCAGTGCGAAT | 0.846 | 2.15 | 1.32 | 0.265 | 0.978 | 2.11 | 0.4 | 0.498 |
| CGAACTAGGTTAAAGGACAGTGAAAGGCGACGTA | 1.34 | 1 | 1.38 | -0.1 | 0.702 | 0.788 | -0.308 | -0.464 |
| CGTCCAAGGTCATAAGAGGTCAGTGAAGACAGAT | 5.16 | 7.1 | 7.88 | 4.16 | 7.05 | 5.23 | 3.25 | 5.57 |
| ATATGTAGGTTAGGGACATTCAGAAAGTAGGGAA | 1.11 | 0.67 | 1.27 | 0.8 | 0.406 | 2.32 | 1.51 | 0.36 |
| TGTCAGAGTTCAAAGGTAACGTAAGTATCCACAC | 3.41 | 5.95 | 5.28 | 4.83 | 7.51 | 3.53 | -0.159 | 5.41 |
| ACTAGTTGCTCAGCTGAGGTCACACACAATTCGG | 3.77 | 3.37 | 2.72 | 1.09 | 3.6 | 4.23 | 4.94 | 3.14 |
| CGAACTAGGTCACCAGGATAGTGAAGAGGTTGGA | 3.4 | 4.23 | 5.43 | 1.26 | 3.14 | 3.3 | 1.45 | 0.463 |
| CCGAGTAGGTTAAGAGGGGGCATTCAGTGCGAAT | 2.25 | 2.76 | 2.49 | 2.04 | 1.76 | 3.73 | 0.843 | 4.02 |
| CGAACTAGGTAAAAGGACAGTGAAAGGCGACGTA | 1.17 | 0.486 | 0.964 | -0.478 | 0.114 | 0.444 | -0.377 | -0.349 |
| CCTTACGGGTCAGGAGGTTATAGCACGACGAGCG | 3.15 | 4.9 | 4.22 | -0.195 | 4.96 | 2.37 | 0.0139 | 0.418 |
| CGAACTAGGACAAAGGACAGTGAAAGGCGACGTA | 0.856 | 0.618 | 1.24 | -0.1 | 0.0792 | 0.519 | -0.508 | -0.415 |
| GATACAGGGTCAGCTTGAGGCCAGAGTATGGAAA | 2.94 | 5.72 | 4.77 | 1.81 | 4.55 | 3.73 | 0.959 | 0.666 |
| AATTCAGGGTCACTAGGCCAGAGTAGGTACGAAT | 3.83 | 6.06 | 5.56 | 3.39 | 6.68 | 4 | 1.78 | 2.97 |
| CGAACTAGGTCACCAGGACTGTGAAGAGGTTGGA | 3.39 | 4.54 | 5.16 | 1.46 | 3.6 | 3.24 | 1.3 | 0.447 |
| CTATGTAGGTTAAGAGGGTCATTCAGTTTGAAAG | 3.03 | 3.16 | 2.3 | 1.33 | 3.33 | 2.42 | 0.33 | 3.39 |
| CCGAGTAGGTTACGAGGGGGAATTCAGTGCGAAT | 0.662 | 1.53 | 1.1 | 0.572 | 1.09 | 1.79 | 0.0868 | 0.419 |
| CGTCAAAGTTCAACTAATGTAACGTAAAGCACGC | 3.96 | 5.66 | 6.9 | 4.76 | 4.75 | 3.31 | 0.305 | 4.13 |

| Sequence | PBM binding z-score [1] | PBM binding z-score [2] | PBM binding z-score [3] | PBM binding z-score [4] | PBM binding z-score [5] | PBM binding z-score [6] | PBM binding z-score [7] | PBM binding z-score [8] |
| --- | --- | --- | --- | --- | --- | --- | --- | --- |
| CTTTACGGGTCAAGGTTATAGCACGGGTGGTACG | 3.7 | 5.18 | 5.01 | 1.93 | 5.61 | 3.26 | 1.1 | 1.77 |
| ATATATAGGTTAGGGTCATTCAGAAAGTAGGGAA | 3.6 | 4.24 | 3.75 | 2.67 | 5.33 | 4.11 | 3.76 | 3.95 |
| CTATGTAGCTTAAGGGGGTCATTCAGTTTGAAAG | 3.58 | 4.42 | 3.15 | 2.56 | 5.27 | 3.69 | 2.41 | 6.05 |
| CTATGTAGGTTAACGGGGTCATTCAGTTTGAAAG | 4.24 | 5.11 | 3.74 | 3.05 | 6.78 | 4.44 | 2.55 | 7.5 |
| CCTCGGAGGACAGAAGGTCAGATCTGTCCGCTTT | 3.49 | 3.26 | 3.53 | 0.421 | 2.01 | 2.25 | 0.0201 | 0.21 |
| CGAACTAGGTCAAAGGACAGTGATAGGCGACGTA | 3.06 | 3.97 | 4.98 | 1.56 | 3.26 | 2.56 | 0.594 | 0.324 |
| CGAACTAGGTCACCAGGACAGTGAAGAGGTTGGA | 3.32 | 4.52 | 5.42 | 1.45 | 3.39 | 3.28 | 1.95 | 0.49 |
| TCGAGTAGGTTACGGGGGCATTCAAGGATGAAGA | 2.13 | 3.22 | 2.33 | 1.68 | 2.9 | 4.28 | 1.06 | 2.77 |
| CGATCTAGGTCACCAGGACAGTGAAGAGGTTGGA | 3.47 | 4.36 | 5.15 | 1.35 | 3.32 | 3.44 | 2.13 | 0.435 |
| CAAACTAGGTCACCGGGAGGTCAAAGTCCGCATG | 5.88 | 8.67 | 7.68 | 2.07 | 7.06 | 4.94 | 4.06 | 4.85 |
| CCTACTGGGCCGAGGTCATTGATCAGTCAAAGCA | 3.3 | 4.27 | 3.11 | 1.96 | 4.68 | 3.52 | 2.67 | 4.32 |
| ACTAGAAGGCCAAGGGTCACTCAAGATTAGTCCG | 3.97 | 4.79 | 4.33 | 0.883 | 4.57 | 2.87 | 0.528 | 1.92 |
| TCGATTAGGTTACGGGGGCATTCAGGGATGAAGA | 2.92 | 3.79 | 3.07 | 2.95 | 3.17 | 4.36 | 2.54 | 4.05 |
| CGATCTAGGTCAAAGGACAGTGAAAGGCGACGTA | 2.74 | 3.63 | 4.58 | 1.7 | 2.76 | 2.62 | 0.472 | 0.297 |
| ACTTACGGGTCAACGAAGTTATAGCACGCGTATA | 3.02 | 5.31 | 4.65 | 1.66 | 5.31 | 2.78 | -0.0625 | 0.948 |
| CGTCAAAGTTCAAGGTAATGTAACAGAAAGCAGC | 4.04 | 5.25 | 6.13 | 4.23 | 4.26 | 2.88 | 0.964 | 3.14 |
| TCTAGTAGGTTACGGGGGCATTCAGGGATGAAGA | 2.73 | 3.98 | 3.21 | 2.95 | 3.28 | 4.01 | 2.2 | 3.82 |
| AAAATGAGGTTAAGATCAGGGAAACAGAATACAT | 1.03 | 2.28 | 1.37 | 1.32 | 2.73 | 2.75 | 0.772 | 0.778 |
| GCTCGGGGGACAAGGTCAGAGCTTTGTCCGTAGA | 3.12 | 4.71 | 4.55 | 1.43 | 3.63 | 3.48 | 1.91 | 1.47 |

| Sequence | PBM binding z-score [1] | PBM binding z-score [2] | PBM binding z-score [3] | PBM binding z-score [4] | PBM binding z-score [5] | PBM binding z-score [6] | PBM binding z-score [7] | PBM binding z-score [8] |
| --- | --- | --- | --- | --- | --- | --- | --- | --- |
| CCTAGTAGGTTACGAGGGGGCATTCAGTGCGAAT | 2.39 | 3.44 | 2.96 | 1.47 | 2.43 | 3.91 | 0.978 | 3.98 |
| CCGAGTAGGTTACGAGGGGGCGTTCAGTGCGAAT | 1.42 | 2.52 | 1.89 | 1.17 | 1.42 | 3.16 | 0.485 | 2.88 |
| CTATGTAGGTTAAGGGGGTCATTAAGTTTGAAAG | 3.65 | 4.97 | 3.44 | 2.43 | 5.43 | 3.79 | 2.03 | 6.07 |
| CCGAGTAGGTTACGACGGGGCATTCAGTGCGAAT | 0.791 | 0.882 | 0.746 | -0.202 | 0.769 | 2 | -0.61 | 0.32 |
| TGAATGAGGTGAAAGATCAGGGAACGTGGCGTCG | 0.154 | 1.51 | 0.868 | -0.365 | 2.17 | 2.78 | 0.878 | -0.213 |
| CCGAGTAGGTTACGCGGGGGCATTCAGTGCGAAT | 2.09 | 3.1 | 2.15 | 1.8 | 2.23 | 4.51 | 0.878 | 3.76 |
| ATCTCTAGGTAAATGTTCAGTGAATCCCGAGGAT | -0.29 | 0.459 | 0.485 | -0.155 | 0.162 | 0.097 | 0.171 | -0.0904 |
| GCTGCTAGGTCGACTGATGGTCAGCTAAAGCTCG | 0.638 | 1.2 | 0.89 | 0.38 | 0.265 | 0.35 | -0.82 | -1 |
| AGAATGAGGTTAGCAAAGATCAGGGAAACGCTTG | 0.446 | 0.938 | 0.899 | 0.105 | 1.23 | 1.8 | 0.173 | -0.135 |
| GGAACGAGGGCATTCGAGTTGATAGCATGGCGAT | 0.687 | 0.932 | 1.3 | 3.13 | 0.756 | 3.03 | -0.775 | 2.78 |
| CGAAATAGGTCAAAGGACAGTGAAAGGCGACGTA | 3.4 | 4.97 | 5.11 | 1.3 | 4.58 | 2.4 | -0.113 | 0.355 |
| CGTCCAAGGTCAGAGAGGTCAGTGTATGCCGAGT | 5.2 | 6.1 | 6.77 | 3.28 | 5.29 | 4.14 | 3 | 5.78 |
| ATCGAAAGGTGGACGAGGTGAGTATACACCGTTT | 0.375 | 0.545 | 0.833 | -0.461 | 0.799 | 1.77 | 0.434 | -0.347 |
| CTATGTACGTTAAGGGGGTCATTCAGTTTGAAAG | 3.65 | 4.57 | 3.69 | 2.99 | 5.04 | 3.86 | 2.71 | 5.96 |
| TCGAGTAGCTTACGGGGGCATTCAGGGATGAAGA | 0.903 | 1.03 | 0.544 | 1.14 | 1.12 | 3.35 | 0.239 | 2.71 |
| ATCGAAAGGTCGTGACGTGAGTATACAGAAAGGC | 2.18 | 4.37 | 3.53 | 0.904 | 4.94 | 2.15 | -0.269 | 0.662 |
| AGTAAAAGTTCACTAGGTAACGTAAGATTCAGCT | 3.39 | 4.08 | 4.93 | 4.22 | 3.39 | 1.8 | 0.341 | 3.76 |
| CGTCCAAGGTCAGCAGGTGAGTGAAAGCGACGTG | 3.84 | 5.23 | 6.27 | 2.47 | 3.87 | 3.28 | 1.95 | 0.692 |
